# Test results reported in PubChem BioAssay AID1779 (Sanford-Burnham Center for Chemical Genomics, 2009).
# Among all 290,000 compounds or so, about 160 (0.055%) were called active. Rule as the data show it: active = inhibition above about 50%; inactive = the rest. Many of the other results were omitted from the sample, so actives are more common in it than they were.
# Target: Tyrosine-protein phosphatase non-receptor type 22 (Homo sapiens) (UniProt Q9Y2R2)
# Experiment: inhibitors of LYP phosphatase, biochemical, fluorescence intensity, uHTS (AID 1779);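 also: plate controls were vehicle with enzyme for no effect and no enzyme for full effect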
# Conditions: recombinant LYP phosphatase, at 11.5 µM, hits give high values
# Tyrosine-protein phosphatase non-receptor type 22 (Homo sapiens), sequence (Q9Y2R2 whole entry, looked up): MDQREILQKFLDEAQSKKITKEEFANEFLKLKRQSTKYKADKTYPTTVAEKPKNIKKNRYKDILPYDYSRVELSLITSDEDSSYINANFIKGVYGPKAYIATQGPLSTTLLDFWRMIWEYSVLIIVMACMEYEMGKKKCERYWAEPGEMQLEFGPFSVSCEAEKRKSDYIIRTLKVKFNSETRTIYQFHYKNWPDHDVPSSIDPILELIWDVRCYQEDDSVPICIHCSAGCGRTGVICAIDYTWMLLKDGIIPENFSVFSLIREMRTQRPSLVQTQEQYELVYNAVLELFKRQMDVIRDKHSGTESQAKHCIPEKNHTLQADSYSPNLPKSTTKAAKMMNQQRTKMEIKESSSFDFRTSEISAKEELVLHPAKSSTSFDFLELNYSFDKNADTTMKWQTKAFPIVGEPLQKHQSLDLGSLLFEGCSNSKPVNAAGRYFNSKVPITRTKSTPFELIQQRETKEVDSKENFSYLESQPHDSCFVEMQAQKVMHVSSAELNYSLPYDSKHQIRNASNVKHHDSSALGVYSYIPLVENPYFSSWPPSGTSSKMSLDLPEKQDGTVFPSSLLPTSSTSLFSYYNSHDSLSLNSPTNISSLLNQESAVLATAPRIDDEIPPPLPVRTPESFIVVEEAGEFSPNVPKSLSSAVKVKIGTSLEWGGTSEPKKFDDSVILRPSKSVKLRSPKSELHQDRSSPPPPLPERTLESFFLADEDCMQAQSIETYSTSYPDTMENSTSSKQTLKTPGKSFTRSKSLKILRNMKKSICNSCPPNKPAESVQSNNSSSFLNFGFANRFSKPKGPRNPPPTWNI
row,SMILES,inhibition
1,COc1ccc(C2CC(c3cccs3)=NN2C(=O)CSc2nncn2C)cc1OC (stereo unspecified),7.7% (inactive)
2,CCC(=O)N(Cc1cc2cc(OC)ccc2[nH]c1=O)c1cccc(C)c1,-4.9% (inactive)
3,CC(C)CC1=NN(C(=O)c2ccco2)C(O)(C(F)(F)F)C1 (stereo unspecified),-6.1% (inactive)
4,CCCCC(CC)C(=O)NCc1ccc(F)cc1 (stereo unspecified),-9.2% (inactive)
5,CCCNC(=O)c1cccc(Cn2nc(C)c(Br)c2C)c1,-5.3% (inactive)
6,CCOc1ccc(NC(=O)CN(c2ccc(C)cc2)S(=O)(=O)c2c(C)nn(C)c2C)cc1,-8.4% (inactive)
7,CS(=O)(=O)N(CC(=O)Nc1ccccc1Br)Cc1ccccc1,-4.5% (inactive)
8,COc1cc(SC#N)ccc1N=Cc1c(C)[nH]n(-c2ccc(C)c(C)c2)c1=O,-5.7% (inactive)
9,CSc1nc2ccc(NS(=O)(=O)c3ccc(Cl)s3)cc2s1,1.1% (inactive)
10,Cc1ccc(OCC(O)CNS(=O)(=O)c2ccccc2C(=O)O)cc1 (stereo unspecified),-4.9% (inactive)
11,O=C(CNC(=O)c1ccc(F)cc1)NCc1ccc(Cl)cc1,-3% (inactive)
12,COC(=O)CNC(=O)c1ccc(C)s1,-7.8% (inactive)
13,Cc1cc(C)cc(OCC(=O)N/N=C\c2cn(C)nc2C)c1,76.1% (active)
14,COc1ccc(COC(=O)Nc2cn(C)nc2C(F)(F)F)cc1,1.1% (inactive)
15,O=C(COC(=O)c1ccccc1F)c1ccc(-n2nncc2-c2ccco2)cc1,-3.3% (inactive)
16,CC(C)Cn1c(-c2ccco2)n[nH]c1=S,-1.3% (inactive)
17,CC1(C)c2ccccc2N2CC(=O)N[C@@]21/C=C/C=C/c1ccccc1,8.6% (inactive)
18,COc1cc(/C=N/NC(=O)c2cc(-c3ccccc3)nc3ccccc23)ccc1O,-1.5% (inactive)
19,CC(=O)NCCc1cc2ccc(C)c(C)c2[nH]c1=O,0.4% (inactive)
20,COC(=O)c1ccc2c(c1)NC(=O)C(N1CCCCC1)S2 (stereo unspecified),1% (inactive)
21,Cc1ccc2sc(NNC(=O)c3cc(=O)c4ccccc4o3)nc2c1C,1.8% (inactive)
22,COc1cc(=O)n(C)c2cc(N(C)C)ccc12,-9.9% (inactive)
23,COc1ccc(Cn2c3nc4ccccc4nc3c3c(=O)n(Cc4ccco4)cnc32)cc1,24.1% (inactive)
24,C=CCN(CC=C)C(=S)NC(=O)/C=C/c1ccc(C)cc1,65.4% (active)

row,SMILES,inhibition
1,CCSc1nnc(NC(=O)C2CCCCC2C(=O)O)s1 (stereo unspecified),66.2% (active)
2,C/C(=N\NC(=O)C(=O)Nc1cccc(Cl)c1C)c1ccncc1,-8% (inactive)
3,O=C(Nc1ccccc1C(=O)NCc1ccccc1)c1ccccc1Br,-1.2% (inactive)
4,CCSc1nnc(NC(=O)C2CC=CCC2C(=O)O)s1 (stereo unspecified),0.6% (inactive)
5,COc1cccc(-n2c(=O)c3sccc3n(CC(=O)NCC3CCCO3)c2=O)c1 (stereo unspecified),-10.8% (inactive)
6,COc1ccc2[nH]c(=O)c(CN(c3ccccc3OC)S(=O)(=O)c3ccccc3)cc2c1,-5.9% (inactive)
7,CCOC(=O)C1CCN(S(=O)(=O)c2cc(Cl)c(C)cc2OC)CC1,0% (inactive)
8,O=C(COC(=O)COc1ccc(Cl)cc1)Nc1ccc(F)c([N+](=O)[O-])c1,2.2% (inactive)
9,CCC(=O)NCCc1cc2ccc(C)c(C)c2[nH]c1=O,1.7% (inactive)
10,CC[C@H](C)[C@H](NC(N)=O)C(=O)OCC(=O)NCc1ccc(Cl)cc1,-4.9% (inactive)
11,O=C(N/N=C/c1ccccn1)c1ccc(Cl)c(Cl)c1,72% (active)
12,CC(=O)Nc1ccc(NC(=O)c2c(-c3ccccc3Cl)noc2C)c(C)c1,-11.5% (inactive)
13,Cc1cc(NC(=O)Nc2ccc(Cl)cc2)no1,-8.1% (inactive)
14,CCc1ccc(NC(=O)CS(=O)CC(=O)NCC2OCCc3ccccc32)cc1 (stereo unspecified),-6.3% (inactive)
15,O=C(O)CCC(=O)Nc1ccccc1C(=O)NCCc1ccccc1,2.9% (inactive)
16,O=C(Cn1nc(Cc2cccnc2)c2ccccc2c1=O)Nc1cc(F)ccc1F,-6.7% (inactive)
17,COc1ccc(C(C(=O)NC2CCCC2)N2CCc3ccccc32)cc1 (stereo unspecified),88.2% (active)
18,CC(=O)c1ccc(N2CCN(C(=O)CCN3C(=S)NC(C)(C)CC3C)CC2)cc1 (stereo unspecified),1% (inactive)
19,O=C(Cc1ccc([N+](=O)[O-])cc1)N1CCN(c2ccc([N+](=O)[O-])cc2)CC1,-5.9% (inactive)
20,CC1CCN(C(=O)Cn2c(SCC(=O)Nc3nccs3)nc3ccccc32)CC1,-1% (inactive)
21,O=C(CC1C(=O)N(Cc2ccccc2)C(=S)N1CCN1CCOCC1)Nc1ccc(F)cc1 (stereo unspecified),74.9% (active)
22,O=C(CCN1C(=O)C2CC=C(Cl)CC2C1=O)NCc1ccccc1 (stereo unspecified),-1.9% (inactive)
23,O=C(c1ccncc1)N1CCN(C(=O)c2ccncc2)CC1,67% (active)
24,CCCCCOc1ccc(CN2CCOCC2)cc1Cl,50.2% (active)

row,SMILES,inhibition
1,O=C(c1cc2cc(F)ccc2[nH]1)N1CCN(C(=O)c2ccco2)CC1,95.1% (active)
2,O=C(N=C1c2ccccc2CN1c1cccc(Cl)c1)c1cccnc1,-6.2% (inactive)
3,O=C(O)C1CCC(N2C(=O)c3c(Cl)c(Cl)c(Cl)c(Cl)c3C2=O)CC1 (stereo unspecified),94.2% (active)
4,Cc1cc(/C=N/n2cnnc2)c(O)c([N+](=O)[O-])c1,-3.1% (inactive)
5,COc1ccc(NC(=O)CC#N)cc1OC,0.1% (inactive)
6,CCN(CC)CCCNC(=O)Cn1ncn2cccc2c1=O,-3.9% (inactive)
7,O=C(NNc1c(Cl)cccc1Cl)c1cccs1,-4.8% (inactive)
8,O=C1CCC(c2ccccc2)N1C(=O)c1cccnc1 (stereo unspecified),87.4% (active)
9,Clc1ccccc1CNCC1CCCO1 (stereo unspecified),-13.9% (inactive)
10,OCC1(CCc2ccccc2)CCN(Cc2cc(Cl)ccc2O)CC1,-10.5% (inactive)
11,COc1cccc(/C=N/NC(=O)c2cc3cc([N+](=O)[O-])ccc3s2)c1O,73.6% (active)
12,COCCNC(=O)c1ccc2c(Cl)c3c(nc2c1)CCC3,-7.1% (inactive)
13,C=CCSc1nc2sc(-c3ccccc3)cc2c(=O)n1N,-7.2% (inactive)
14,O=C(O)C1CCCCC1C(=O)Nc1ccc(F)c(F)c1 (stereo unspecified),51.4% (active)
15,O=C(c1cccs1)c1no[n+]([O-])c1C(=O)c1cccs1,55.5% (active)
16,CC(OC(=O)c1ccc(NS(=O)(=O)c2ccc3[nH]c(=O)[nH]c3c2)cc1)C(N)=O (stereo unspecified),-4.3% (inactive)
17,COc1cc(/C=C2/NC(=O)NC2=O)cc(Br)c1OCc1ccc(C(=O)O)cc1,26.8% (inactive)
18,CCn1cc(Br)c(C(=O)NC(=S)Nc2ccc(C(=O)OC)cc2)n1,65.2% (active)
19,OC(COC(c1ccccc1)c1ccccc1)CN1CCOCC1 (stereo unspecified),1.2% (inactive)
20,COc1cc(/C=C/C(=O)OCC(=O)c2c(N)n(C)c(=O)n(C)c2=O)ccc1O,2.2% (inactive)
21,Cc1cc(C)cc(Cn2ncc(Cl)c(Cl)c2=O)c1,-5.9% (inactive)
22,CCC(C)NCCOCCOc1ccc(Cl)cc1Br (stereo unspecified),-3.3% (inactive)
23,COc1ccc(/C=C2\SC(=S)N(CCCC(=O)Nc3ccc(C(=O)O)cc3)C2=O)cc1OC,-1.9% (inactive)
24,CCOC(=O)c1c(-c2ccc(-c3ccccc3)cc2)csc1NC(=O)C1C2CCC(O2)C1C(=O)O (stereo unspecified),20.8% (inactive)

row,SMILES,inhibition
1,Cc1cc(NC(=O)COC(=O)COc2ccc(Cl)cc2C)c([N+](=O)[O-])cc1C,5.9% (inactive)
2,CSC1=NCCN1CCOc1ccccc1,-8.5% (inactive)
3,Cc1nc2ccccc2cc1C(=O)NCc1ccco1,1.1% (inactive)
4,Cc1ccc2c(c1)N(C(=O)CCC(=O)NCc1cccc(Cl)c1)CC(C)O2 (stereo unspecified),-4% (inactive)
5,Cc1nn(C)c(C(=O)N/N=C/c2cccnc2)c1Cl,-2.8% (inactive)
6,CCOc1ccc(C2C(C#N)=C(N)Oc3cc(C)n(CCN4CCOCC4)c(=O)c32)cc1OCC (stereo unspecified),61.4% (active)
7,Cc1ccc(S(=O)(=O)NC(=O)Nc2nnc(C3CC3)s2)cc1,-9.1% (inactive)
8,CCCS(=O)(=O)N1CCc2ccc(NC(=O)C3CCCO3)cc2C1 (stereo unspecified),-11.2% (inactive)
9,Cc1cc(N2CCOCC2)nc(SCc2ccc(Cl)cc2Cl)n1,-4.6% (inactive)
10,O=C(Nc1nccs1)c1ccc(S(=O)(=O)NCC2CCCCC2)cc1,9.6% (inactive)
11,C/C(=N\NC(=O)c1c(-c2ccccc2Cl)noc1C)c1cccc(NC(=O)C(C)C)c1,77.1% (active)
12,COc1ccc2cc(C(C)c3nc4ccccc4c(=O)n3N)ccc2c1 (stereo unspecified),4.5% (inactive)
13,O=C1NC(c2ccc(Br)cc2)=N/C1=C/c1ccco1,9.9% (inactive)
14,COc1cc(/C=C2\SC(=O)N(c3ccc(Cl)cc3)C2=O)cc([N+](=O)[O-])c1O,91.6% (active)
15,CCC1CCCCN1CCCNC(=O)c1ccc(CS(=O)(=O)Cc2ccc(Cl)cc2)o1 (stereo unspecified),-7.2% (inactive)
16,CC(=O)Nc1ccc(S(=O)(=O)N2CCC(NC(=O)C(Cc3ccc(C)cc3)NC(C)=O)CC2)cc1 (stereo unspecified),-16% (inactive)
17,CCn1ncc(/C=N\NC(=O)COc2cc(C)cc(C)c2)c1C,-3.6% (inactive)
18,COc1cccc2c1NC(C(=O)O)C1CC=CC21 (stereo unspecified),1.7% (inactive)
19,CC(C)n1c(C(=O)OCC(=O)NCc2ccc3c(c2)OCO3)cc2sccc21,-13% (inactive)
20,CCn1c(N)nc2c1c(=O)n(C)c(=O)n2C,0.4% (inactive)
21,O=C(O)CCN1C(=O)/C(=C/c2ccc(-c3nc4ccccc4s3)o2)SC1=S,14.6% (inactive)
22,Cc1nn(C(C)C(=O)NCCCN2CCCCCC2)c(=O)c2c1sc1ccccc12 (stereo unspecified),-12.7% (inactive)
23,COc1cc(=O)n(C)c2ccccc12,-3.8% (inactive)
24,COC(=O)C1CCN(CCCOc2ccc(CN3CCN(c4ccc([N+](=O)[O-])cc4)CC3)cc2)CC1,-8% (inactive)
